About 50,000 (12%) of roughly 420,000 compounds were called active. Another 26% or so got no clear call; they are omitted. Calls follow the shape of the dose curve; as a rule, active = well fitted inhibition curve with a large enough effect; inconclusive = small, poorly fitted or top-dose-only effect; inactive = flat fitted curve, though single readings scatter. Many of the other results were omitted from the sample, so actives are more common in it than they were.
% is scaled to controls: 0 for no effect and ±100 for the full control effect; potency is read from the fitted curve at half-maximal effect.

The assay can be described thus: qHTS for Inhibitors of human tyrosyl-DNA phosphodiesterase 1 (TDP1): qHTS in cells in presence of CPT. Also: nearly all actives have a fitted effect of over 55% in size. As to conditions: chicken DT40 Tdp1-/-;hTDP1 cells + 20 nM CPT, ATP luminescence, 48 h; series mostly up to 46.2 µM; activity change, negative = growth inhibition: at the top concentration. An outline of the steps: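 Chicken DT40 Tdp1-/- cells stably complemented with human TDP1 were seeded at 400 cells/well in medium containing 20 nM camptothecin, exposed to pin-transferred compounds, and grown at 37 °C for at least 48 hr. Viability was read as ATP luminescence.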
As for `CCc1ccc(CNC(=O)C2CCN(c3nn4cc(-c5ccc(F)cc5)nc4s3)CC2)cc1`, the “activity change, negative = growth inhibition” value is -23% (inactive). In the case of `Cc1ccc(S(=O)(=O)N/N=C(\c2ccccc2)C2CC2)cc1`, the “activity change, negative = growth inhibition” value is -15.3% (inactive). The same measure, in the same setting: as for `CCOc1ccc(NC(=O)CN(C)C(=O)CCSc2ccc(F)cc2)cc1OCC`, the figure is -29.6% (inactive). On to `COc1ccc(C2C(C(C)=O)=C(O)C(=O)N2Cc2cccnc2)cc1` (configuration not stated), for which the “activity change, negative = growth inhibition” value is -2.63% (inactive). Still for that read-out and setting: as for `Cn1c(CC2Sc3ccccc3NC2=O)nnc1SCC(=O)c1ccc(Cl)cc1` (configuration not stated), the figure is -7.86% (inactive).

As to `C[C@@H]1CN([C@H](C)CO)C(=O)CCCn2nncc2CO[C@@H]1CN(C)S(=O)(=O)c1cccc(C#N)c1`, the “activity change, negative = growth inhibition” value is -19.4% (inactive).

Take `NC(c1csc(NC(=O)Nc2cccc(C(F)(F)F)c2)n1)C1CCCCC1` (configuration not stated): the Potency is 20.6 µM (active). For `Cc1cc(C(F)F)nn1CC(=O)NC1CCCCCC1`, the “activity change, negative = growth inhibition” value was 3.43% (inactive). In the case of `CC(C)OC(=O)CN1C(=O)c2ccccc2C1=O`, the “activity change, negative = growth inhibition” value is -3.69% (inactive). Still for that read-out and setting: as for `COC(=O)CNC(=O)c1ccccc1[N+](=O)[O-]`, the figure is 1.96% (inactive). `CCOc1ccc(C(C)NC(=O)CN2C(=O)NC3(CCCCC3)C2=O)cc1OCC` (configuration not stated): the “activity change, negative = growth inhibition” value was -1.96% (inactive).

Turning to `CC1(c2ccccc2)NC(=O)N(CC(=O)Nc2cc(Cl)ccc2N2CCOCC2)C1=O` (configuration not stated), the “activity change, negative = growth inhibition” value was -0.724% (inactive). Take `O=C(Cc1ccsc1)N1CCN(S(=O)(=O)c2cc(C(F)(F)F)cc(C(F)(F)F)c2)CC1`: the “activity change, negative = growth inhibition” value was -8.29% (inactive). Take `Cc1ccccc1C(=O)NCC(c1ccco1)N1CCc2ccccc21` (configuration not stated): the “activity change, negative = growth inhibition” value is 0.122% (inactive).

In the case of `C[C@@H]1O[C@@H](OC[C@H]2O[C@@H](Oc3c(-c4ccc(O)cc4)oc4cc(O)cc(O)c4c3=O)[C@H](O)[C@@H](O)[C@@H]2O)[C@H](O)[C@H](O)[C@H]1O`, the “activity change, negative = growth inhibition” value was 12.2% (inactive).

For `CCOc1ccc(Br)cc1S(=O)(=O)Nc1ccc(S(=O)(=O)Nc2cc(C)on2)cc1`, the “activity change, negative = growth inhibition” value is 7.48% (inactive). The same measure, in the same setting: under `Cc1ccc(CNC(=O)c2ccc(CS(=O)Cc3cccc(Cl)c3)o2)cc1` (configuration not stated) stands -23.5% (inactive). Regarding `CCCc1cc(=O)[nH]c(SCC(=O)N2C(C)CCCC2C)n1` (configuration not stated), the Potency result is “inactive”. In the case of `CC(C)OCCCn1c(SCC(=O)c2ccccc2)nc2c(sc3ccccc32)c1=O`, the “activity change, negative = growth inhibition” value was 6.91% (inactive). Turning to `COc1ccc(-n2ncc3c2CC(C)(C)CC3NC(=O)CCc2c(C)noc2C)cc1` (configuration not stated), the “activity change, negative = growth inhibition” value is -14.8% (inactive).

Consider `O=C(Nc1ccc(Br)cn1)c1ccc([N+](=O)[O-])cc1Cl`, for which the “activity change, negative = growth inhibition” value was -29.8% (inactive). On to `S=C(NCc1cccnc1)Nc1ccc(Cl)cc1Cl`, for which the “activity change, negative = growth inhibition” value is -0.527% (inactive). Still for that read-out and setting: as for `Cc1cc(=O)oc2cc(NC(=O)C(C)Oc3ccccc3)ccc12` (configuration not stated), the figure is -3.45% (inactive); as for `COc1ccc(/C=N/NC(=O)c2ccc(Cl)cc2)cc1COC(C)=O`, -3.77% (inactive); as for `CCOC(=O)c1c(/N=C/c2cc(C)ccc2O)sc2c1CCC2`, 11.4% (inactive). Regarding `O=C(Cc1ccc(NC(=O)C2CCCN(C(=O)CCc3ccccc3)C2)cc1)Nc1ccc(C(=O)N2CCOCC2)cc1` (configuration not stated), the Potency was 23.1 µM (active). Turning to `COc1ccc(-c2cc(C(F)(F)F)nc(SCC(=O)Nc3ccc4c(c3)OCO4)n2)cc1OC`, the “activity change, negative = growth inhibition” value was 2.49% (inactive).

On to `CSc1nnc(NC(=O)c2nc(S(=O)(=O)Cc3ccc(C)cc3)ncc2Cl)s1`, for which the Potency is 6.51 µM (active). For the molecule `COCCNc1ncnc2ccc(-c3ccccc3CN(C)C)cc12`, the “activity change, negative = growth inhibition” value is 2.72% (inactive).

As to `Clc1ccc(C[n+]2cc(-c3ccccc3)n3c2CCC3)cc1`, the Potency was 2.91 µM (active).

With `CCCCC(CC)CNC(=O)C1CCN(S(=O)(=O)c2cccc3nsnc23)CC1` (configuration not stated), the “activity change, negative = growth inhibition” value is 7.48% (inactive). Take `Cc1cc(C)cc(NS(=O)(=O)c2cc3c(cc2C)NC(=O)CO3)c1`: the Potency is 16.4 µM (active). Regarding `CCN(CCCNC(=O)c1cc(Nc2ccc(OC)cc2)nc2ccccc12)c1cccc(C)c1`, the Potency was 20.6 µM (active). As to `CCNS(=O)(=O)c1cc(-c2nnc(Nc3cccc(C(F)(F)F)c3)c3ccccc23)ccc1C`, the Potency is 5.8 µM (active). With `CC(=O)c1cccc(NC(=O)c2ccncc2)c1`, the “activity change, negative = growth inhibition” value is -9.21% (inactive).

`Cc1nc2sc(C)c(C)n2c(=O)c1S(=O)(=O)NCCc1ccc(Cl)cc1`: the “activity change, negative = growth inhibition” value is -14.2% (inactive). As for `Cc1ccc(NS(=O)(=O)c2cn(C)c(=O)n(C)c2=O)c(C)c1`, the “activity change, negative = growth inhibition” value was -5.84% (inactive). Still for that read-out and setting: as for `CSc1ncc(Sc2ccccc2)c(C(=O)O)n1`, the figure is -2.14% (inactive); as for `COCCC(=O)N1CCC(Oc2ccc(C(=O)NCc3ccon3)cc2)CC1`, 4.81% (inactive); as for `CCc1c(O)nc(SCC(=O)N2CCCCC2)n(-c2ccccc2C)c1=O`, -14.5% (inactive). For the molecule `COc1ccc(OC)c(S(=O)(=O)Nc2c(C)nn(C)c2C)c1`, the “activity change, negative = growth inhibition” value was -1.71% (inactive). Consider `N#C/C=C(/c1ccc(F)cc1)N1CCOCC1`, for which the “activity change, negative = growth inhibition” value is -2.86% (inactive). Take `Cc1ccc(S(=O)(=O)CCC(=O)Nc2nnc(CC(C)C)s2)cc1`: the Potency was 20.6 µM (active).

On to `CC(Cc1cccs1)NC(=O)NC1CCCCC1` (configuration not stated), for which the “activity change, negative = growth inhibition” value is -11.7% (inactive). Same read-out and setting: as for `CCN(CC(=O)NC1CCS(=O)(=O)C1)c1nc(-c2cccnc2)nc2ccccc12` (configuration not stated), the figure is 4.18% (inactive). Take `Cc1ccccc1NC(=O)Cn1c(=O)n(CCCCC(=O)NCc2ccccc2Cl)c(=O)c2ccccc21`: the “activity change, negative = growth inhibition” value was -29.1% (inactive).

On to `CCOC(=O)C1CCCN(C(=O)C2CCN(c3nnc(-n4cccc4)s3)CC2)C1` (configuration not stated), for which the “activity change, negative = growth inhibition” value is -2.31% (inactive). Regarding `CC1(C)CC(=O)C2=C(C1)Nc1cc(C(=O)c3ccccc3)ccc1NC2c1ccccn1` (configuration not stated), the “activity change, negative = growth inhibition” value was 4.03% (inactive). The same measure, in the same setting: as for `CCOc1cccc(-c2nn3c(-c4ccccn4)nnc3s2)c1`, the figure is -21.1% (inactive); as for `Cn1cc(CCC(=O)NCc2ccc3c(c2)OCO3)c2ccccc21`, -17.6% (inactive).

With `CCN(CC)c1ccc2cc(C(N)=O)/c(=N\NC(=O)c3ccncc3)oc2c1`, the Potency is 16.4 µM (active). In the case of `O=C(c1ccc2c(c1)OCO2)N1CCOCC1`, the “activity change, negative = growth inhibition” value is -11.9% (inactive).
